# Cruzain noTriton: blocks cruzain activity in detergent-free assay; P25779; purified cruzain, Z-FR-AMC fluorescence, no detergent; Potency, µM, inactives show max response, negative = inhibition, hits mostly inhibitors; 200,000 compounds, 2.3% hits; AID 1476;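 note: plate controls were enzyme without inhibitor for no effect and buffer without enzyme for full effect; nearly all actives have a fitted effect of over 40% in size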
# Target sequence (P25779 123-467 limits assumed): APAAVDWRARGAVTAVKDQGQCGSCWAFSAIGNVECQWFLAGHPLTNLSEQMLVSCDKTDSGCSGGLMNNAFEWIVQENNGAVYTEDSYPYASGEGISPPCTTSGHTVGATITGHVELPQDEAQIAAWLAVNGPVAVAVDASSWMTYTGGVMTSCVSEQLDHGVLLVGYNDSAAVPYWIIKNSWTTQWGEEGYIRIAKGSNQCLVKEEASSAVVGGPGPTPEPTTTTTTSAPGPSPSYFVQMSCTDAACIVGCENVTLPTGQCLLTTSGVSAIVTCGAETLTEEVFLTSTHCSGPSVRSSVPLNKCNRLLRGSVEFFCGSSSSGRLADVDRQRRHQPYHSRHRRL
#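 Detergent-free condition (0.00005% Triton X-100) in acetate buffer pH 5.5 with DTT. 1.5 nM enzyme and compound were pre-mixed 15 min, then 2 uM Z-FR-AMC substrate added; reaction progress from fluorescence change between first and third reads (60 s).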
# Cruzain inh Det: blocks cruzain activity in presence of Triton detergent; P25779; purified cruzain, Z-FR-AMC fluorescence, 0.01% Triton; Potency, µM, for inactives: max response, negative = inhibition, usual class: inhibitors; 200,000 compounds, 0.43% hits; AID 1478;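 note: plate controls were neutral wells for no effect and buffer without enzyme for full effect; nearly all actives have a fitted effect of over 40% in size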
#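 Purified cruzain (1.5 nM final) was preincubated with compounds for 15 min at room temperature in 100 mM sodium acetate pH 5.5, 5 mM DTT, 0.01% Triton X-100. Reaction started with 2 uM Z-FR-AMC; AMC fluorescence change over 60 s gave activity.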
# Numbers without * were called inactive; ? = inconclusive. A selection: hits, their analogues and other compounds. The true share with any hit is near 2.5%. Calls come from the whole dose curve; as a rule, active = well fitted curve in the direction sought with a large enough effect; inconclusive = small, poorly fitted or top-dose-only effect, or another doubt; inactive = no such curve, though single readings can be large; an effect the other way counts as inactive or inconclusive. Potency is the fitted concentration of half-maximal effect.
SMILES,Cruzain noTriton,Cruzain inh Det
N#Cc1ccc(Cl)cc1NC(=O)COC(=O)[C@H](CCC(N)=O)NC(=O)c1ccc(F)cc1,20µM*,20µM*
Cc1ccc(Cl)cc1NS(=O)(=O)c1cc2c3c(c1)CC(=O)N3CCC2,-4.5%,-2.9%
COc1ccc(C(=O)Nc2ccc3nc(SCC(=O)N4CCc5ccccc54)sc3c2)cc1,13.6%,-1.4%
CCOCCCn1c(SCC(=O)Nc2ccccc2CC)nc2ccccc2c1=O,-15.7%,1.9%
O=C(Nc1nc(-c2cccc([N+](=O)[O-])c2)cs1)C(c1ccccc1)c1ccccc1,10µM*,-3.5%
O=c1[nH]c2ccc(Cl)cc2c(O)c1-c1ccccc1,0.2%,0.6%
CCN(Cc1ccccc1)C(=O)C(CC(C)C)NS(=O)(=O)c1ccc2c(c1)CCN2C(C)=O (centres undefined),27.0%,-6.9%
CCOc1ccc(C2C(C#N)=C(N)SC(N)=C2C#N)c(OCC)c1,-1.4%,-10.9%
COc1ccc(/C=C/C(=O)Nc2sc(Cc3ccccc3)c(C)c2C(N)=O)cc1,15.8µM*,-11.4%
CC(C)Sc1nc2sc3c(c2c(=O)n1-c1ccccc1)CCCC3,3.6%,-3.2%
COc1ccc(NC(=O)CCn2cnnn2)cc1,-1.9%,2.2%
Cc1ccsc1CN(C(=O)c1ccc(OCC(C)C)cc1)C1CCS(=O)(=O)C1 (centres undefined),17.8%,-8.0%
COc1cccc(CNC(=O)C(=O)NCC(c2ccc3c(c2)OCO3)N2CCOCC2)c1 (centres undefined),-5.2%,-3.4%
Ic1ccc2c(c1)N(c1ccccc1)c1cc(Nc3ccc4nc5ccc(I)cc5[n+](-c5ccccc5)c4c3)ccc1N2,3.16µM*,-1.6%
Cc1cc2cc(CNS(=O)(=O)c3ccc4ccccc4c3)ccc2n1C,25.1µM*,-2.7%
COc1ccccc1NC(=O)C1=C(C)Nc2c(C(=O)Nc3ccc(C)cc3)cnn2C1c1cccc(OC)c1OC (centres undefined),0.1%,-2.9%
Cc1ccc(Sc2ccc(N3CCC(C(=O)Nc4cc(C)cc(C)c4)CC3)nn2)cc1,0.3%,-10.8%
COc1ccc(C(=O)Oc2c(Sc3ccc(Cl)cc3)c(C)nn2C(C)(C)C)cc1OC,-4.9%,-4.5%
COc1ccc(NC(=O)C(C)n2nnc3sc(-c4ccccc4)cc3c2=O)cc1Cl (centres undefined),25.1µM*,-12.4%
COc1ccc(N=C2NN=C(c3ccc4c(c3)OCCO4)CS2)cc1,25.1µM*,-3.3%
COc1ccc(C(=O)N2CCN(c3nc4c(C)c(Cl)ccc4s3)CC2)c(OC)c1,?,-16.7%
Cc1cc(/C=C2\C(=N)N3C(SCc4ccccc4)=NSC3=NC2=O)c(C)n1Cc1ccccc1,3.16µM*,-3.6%
COC(=O)c1cccc(NC(=O)c2cc3sccc3n2C)c1,25.1µM*,-17.4%
CCc1ccc(-n2c(SCc3ccccc3C)nc3[nH]ncc3c2=O)cc1,-10.0%,-9.5%
COc1ccccc1NC(=O)C1=C(C)NC(SCC(=O)c2ccccc2)=C(C#N)C1c1ccco1 (centres undefined),15.8µM*,-3.7%
SMILES,Cruzain noTriton,Cruzain inh Det
CC(C)CNS(=O)(=O)c1cc(C(=O)OCC(=O)c2ccc3c(c2)OCCO3)c(Cl)cc1Cl,?,-1.6%
CCCCN(CC)C(=O)Cn1cc2c(n1)-c1c(oc(C(=O)N3CCCC3)c1C)CC2,5.0%,-1.3%
COc1ccc(CCNC(=O)CCCn2c(=O)c3ccccc3n(Cc3ccccc3)c2=O)cc1OC,?,-5.5%
CCc1ccc2[nH]c(O)c(N=Nc3nc(-c4ccccc4)cs3)c2c1,20µM*,-4.8%
O=[As](O)(O)c1ccc(Cc2ccc([As](=O)(O)O)cc2)cc1,?,3.9%
Cc1[nH]nc(-c2ccc(OCc3cnn(-c4ccccc4)c3)cc2O)c1Oc1ccc(F)cc1,?,8.2%
COc1ccc(NC(=O)c2oc3ccccc3c2NC(=O)COc2ccc(C(C)C)cc2)c(OC)c1,-4.4%,-1.2%
CCOc1ccc2nc(SCC(=O)N3c4ccccc4Sc4ccccc43)c(C#N)cc2c1,3.98µM*,-1.0%
Fc1ccc2c(Cl)c(-c3nnc(-c4cccs4)o3)sc2c1,10µM*,3.6%
Cc1nn(-c2ccccc2)c2sc(C(=O)Nc3ccc(Br)cc3)cc12,5.1%,-3.7%
Cc1ccc(Nc2nc(-c3sc(NC(=O)c4cccc(Cl)c4)nc3C)cs2)cc1,3.98µM*,6.3%
COc1cccc(Cn2c(CNC(=O)c3cc([N+](=O)[O-])ccc3Cl)nc3cccnc32)c1,-19.8%,-13.7%
CC(=O)N1CCc2c(sc3c2c(=O)n(-c2ccccc2Cl)c(=O)n3C)C1,-0.6%,1.2%
CCOc1ccc(S(=O)(=O)N(CC(=O)Nc2ccc3c(c2)OCO3)c2ccc(C)cc2)cc1,1.4%,-7.6%
CC(C)(C)OC(=O)N[C@@H](Cc1ccccc1)c1nnc(SCC(=O)c2ccc(Cl)cc2)o1,?,-0.3%
CCOC(=O)c1c(C)[nH]c(C)c1S(=O)(=O)NCC(=O)NCc1cccc(Br)c1,-3.1%,-3.4%
Cc1ccccc1OCc1nnc(SCC(=O)Nc2ccc3nc(SCC(=O)Nc4ccccc4)sc3c2)n1C,25.1µM*,0.1%
Cc1cc(C)c(Cn2c3ccccc3c3cnn(CC(=O)NCc4ccc(Cl)cc4)c(=O)c32)c(C)c1,8.9%,-1.3%
Cc1ccc(SC/C(O)=C(\C#N)c2nc3ccccc3s2)cc1,25.1µM*,1.1%
CC(CNC(=O)Cn1ncc2c3ccccc3n(Cc3cccc(Cl)c3)c2c1=O)c1ccccc1 (centres undefined),5.5%,-2.5%
CCOc1ccc(OCC)c(NC(=O)C(NS(=O)(=O)c2ccc(Br)s2)c2ccccc2)c1 (centres undefined),10µM*,-1.1%
O=C(O)CCC(=O)Nc1cccc(C(=O)Nc2cccc(Cl)c2)c1,7.5%,-0.1%
Cc1[nH]c2ccccc2c1/C=N/Nc1ccc([N+](=O)[O-])cc1,25.1µM*,-1.2%
c1ccc(-c2csc(Nc3ccc4c(c3)OCCO4)n2)cc1,?,-2.0%
COc1ccc(S(=O)(=O)Nc2ccc3oc4c(c3c2)CCCC4)cc1,?,-10.7%
SMILES,Cruzain noTriton,Cruzain inh Det
Cc1cc2oc(C(=O)Nc3ccc(S(=O)(=O)Nc4onc(C)c4C)cc3)cc(=O)c2cc1C,9.3%,-10.0%
CCCc1cc(=O)[nH]c2nnc(SCC)n12,6.4%,-0.1%
Cc1cc(C(=O)Nc2nc(C)c(C(=O)N(C)C)s2)ccc1[N+](=O)[O-],-4.5%,-4.4%
O=C1OCC2=C1C(c1ccc(F)cc1)Sc1ccccc1N2 (centres undefined),-9.6%,-6.1%
Cc1cc(C)cc(-n2ccnc2SCC(=O)Nc2ccc3c(c2)OCO3)c1,-15.5%,-6.7%
CCOC(=O)COc1cccc2c(=O)n(CC(=O)NCc3ccc4c(c3)OCO4)ccc12,-1.1%,-4.7%
COc1cccc(Cn2c(Oc3cc(C)cc(C)c3)nc3c2c(=O)n(C)c(=O)n3C)c1,20.5%,-7.3%
O=C(Cn1c(=O)nc(-c2ccccc2)c2ccccc21)NCCCc1ccccc1,-9.5%,-3.8%
O=C(Nc1ccc2oc(-c3cccc4ccccc34)nc2c1)c1ncn[nH]1,?,-2.7%

# Screens deposited in PubChem BioAssay by National Center for Advancing Translational Sciences (NCATS).
